Laboratory results from PubChem BioAssay (EPA / NIEHS).
Active and inactive are the calls of the source. How the source made its calls: active means hit-call score of the fitted dose curve at least 0.9, where 1 is the maximum; inactive means score below 0.9.

Key:
[1] = molecular target: CCAAT/enhancer-binding protein beta (Homo sapiens) (UniProt P17676); assay: ATG_C_EBP_CIS: Attagene CIS-FACTORIAL HepG2 Assay for human CCAAT/Enhancer Binding Protein (C/EBP) beta (AID 2282927); details: HepG2 Attagene cis-factorial transcription factor reporter; actives raise or lower the signal
Sequence of CCAAT/enhancer-binding protein beta (Homo sapiens) (P17676 whole entry, looked up, the tested form may be a part): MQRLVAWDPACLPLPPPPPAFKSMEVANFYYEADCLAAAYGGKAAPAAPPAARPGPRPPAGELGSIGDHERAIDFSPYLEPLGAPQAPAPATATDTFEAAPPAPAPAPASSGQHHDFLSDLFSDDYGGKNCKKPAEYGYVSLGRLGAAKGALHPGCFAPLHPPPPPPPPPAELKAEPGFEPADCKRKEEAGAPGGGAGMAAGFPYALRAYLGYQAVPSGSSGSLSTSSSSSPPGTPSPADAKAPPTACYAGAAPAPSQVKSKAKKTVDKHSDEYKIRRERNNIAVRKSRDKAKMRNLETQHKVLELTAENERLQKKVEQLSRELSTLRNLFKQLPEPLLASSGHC
Procedure, shortened: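 Chemical-treated HepG2 cells (24 h) bearing cis-regulated reporter constructs were processed for total RNA, then reverse transcription, PCR amplification, fluorescent primer extension and fragment analysis; gain- and loss-of-signal were fitted against DMSO.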

[2] = ATG_CMV_CIS: Attagene CIS-FACTORIAL HepG2 Assay for human CMV (Internal Marker) (AID 2282928); details: HepG2 CMV promoter reporter, transcription factor profiling; actives raise or lower the signal;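 further: endpoint acts as a background internal control marker rather than a target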
Procedure, shortened: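 Bidirectional fits against DMSO are applied to reporter mRNA, read by RT-PCR with capillary electrophoresis, from HepG2 cells exposed 24 h. The endpoint serves as an internal CMV background marker within the cis-factorial reporter panel.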

[3] = ATG_DR4_LXR_CIS: Attagene CIS-FACTORIAL HepG2 Assay for human Liver X Receptor (LXR), DR4 submotif (AID 2282929); details: HepG2 Attagene DR4 cis-reporter, mRNA transcription; actives raise or lower the signal
Procedure, shortened: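 The endpoint is DR4-element-driven reporter transcripts after 24 h chemical exposure of transfected HepG2 cells. These were measured via RT-PCR and capillary electrophoresis, and gain or loss of signal was fitted relative to DMSO controls.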

[4] = ATG_AP_1_CIS: Attagene CIS-FACTORIAL HepG2 Assay for human Activator Protein 1 (AP-1) (AID 2282931); details: HepG2 Attagene cis-factorial AP-1 reporter mRNA; actives raise or lower the signal
Procedure, shortened: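 Readout is reporter transcript level from endogenous transcription factor activity, quantified by RT-PCR with fluorescent primer extension and capillary electrophoresis. Transiently transfected HepG2 cells, 24 h exposure. Curves fitted both directions versus DMSO.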

[5] = ATG_AP_2_CIS: Attagene CIS-FACTORIAL HepG2 Assay for human Activator Protein 2 (AP-2) (AID 2282932); details: HepG2 AP-2 cis-reporter, Attagene transcription factor profiling; actives raise or lower the signal
Procedure, shortened: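 Assay in transfected HepG2 with promoter-regulated reporters, 24 h incubation after dosing. Signal is reporter mRNA fluorescence (RT-PCR, capillary electrophoresis), analysed for both increases and decreases relative to DMSO controls.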

[6] = ATG_BRE_CIS: Attagene CIS-FACTORIAL HepG2 Assay for human Bone Morphogenetic Protein (BMP) Response Element (BRE) (AID 2282933); details: HepG2 BMP response element reporter, Attagene transcription factor profiling; actives raise or lower the signal
Procedure, shortened: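 Gain- or loss-of-signal was derived by bidirectional fitting against DMSO controls. The signal came from reporter mRNA, measured by RT-PCR and capillary electrophoresis, in HepG2 cells transiently carrying multiple reporter units and dosed for 24 h.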

[7] = molecular target: Transcription factor E2F1 (Homo sapiens) (UniProt Q01094); assay: ATG_E2F_CIS: Attagene CIS-FACTORIAL HepG2 Assay for human E2F Transcription Factor 1 (AID 2282935); details: HepG2 Attagene cis-reporter, E2F reporter RNA transcripts; actives raise or lower the signal
Sequence of Transcription factor E2F1 (Homo sapiens) (Q01094 whole entry, looked up): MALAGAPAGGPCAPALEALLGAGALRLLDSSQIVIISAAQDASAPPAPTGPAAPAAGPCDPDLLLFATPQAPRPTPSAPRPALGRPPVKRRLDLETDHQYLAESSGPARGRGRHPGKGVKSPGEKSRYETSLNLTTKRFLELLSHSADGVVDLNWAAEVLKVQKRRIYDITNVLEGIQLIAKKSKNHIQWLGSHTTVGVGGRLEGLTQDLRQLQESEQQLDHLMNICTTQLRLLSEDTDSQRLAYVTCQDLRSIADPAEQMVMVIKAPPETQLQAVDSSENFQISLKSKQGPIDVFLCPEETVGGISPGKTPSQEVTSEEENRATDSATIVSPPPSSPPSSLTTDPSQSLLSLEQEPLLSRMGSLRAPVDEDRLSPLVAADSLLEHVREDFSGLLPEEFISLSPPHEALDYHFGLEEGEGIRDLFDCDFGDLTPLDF
Procedure, shortened: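 In this cis-factorial format, endogenous factor activity drives transfected reporters in HepG2; transcripts collected at 24 h are quantified by fluorescence after RT-PCR and capillary separation.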

[8] = ATG_E_Box_CIS: Attagene CIS-FACTORIAL HepG2 Assay for human Enhancer Box (E-box) (AID 2282936); details: HepG2 E-box cis-reporter transcription, actives raise or lower the signal
Procedure, shortened: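 Measured 24 h post-dosing in HepG2 cells transfected with multiple cis-regulated reporter units, signal being reporter mRNA induction detected by fluorescent RT-PCR with capillary electrophoresis; gain or loss fitted against DMSO.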

[9] = ATG_M_61_CIS: Attagene CIS-FACTORIAL HepG2 Assay for M61 Transcription Factor (Internal Marker) (AID 2282937); details: HepG2 Attagene CIS-FACTORIAL M61 internal marker reporter; actives raise or lower the signal
Procedure, shortened: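 Readout is reporter mRNA by RT-PCR, fluorescent primer extension and capillary electrophoresis, with gain or loss fitted relative to DMSO. Transfected HepG2 cells carrying endogenous-TF-driven cis reporters were exposed to chemicals for 24 hours.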

[10] = ATG_EGR_CIS: Attagene CIS-FACTORIAL HepG2 Assay for human Early Growth Response 1 (EGR1) (AID 2282938); details: HepG2 Attagene CIS-FACTORIAL EGR reporter mRNA; actives raise or lower the signal
Procedure, shortened: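 After 24 h compound exposure, RNA from reporter-transfected HepG2 cells was reverse-transcribed, PCR-amplified, fluorescently labelled and resolved by capillary electrophoresis. EGR1 reporter transcript changes, up or down, were fitted against DMSO, reflecting endogenous transcription-factor activity.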

[11] = ATG_Ets_CIS: Attagene CIS-FACTORIAL HepG2 Assay for human Erythroblast Transformation Specific (ETS) (AID 2282941); details: HepG2 ETS cis-reporter transcription, actives raise or lower the signal
Procedure, shortened: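 Endogenous transcription factor activity read as reporter mRNA via RT-PCR and capillary electrophoresis, with gain or loss fitted bidirectionally against DMSO. Human HepG2 liver cells, transiently transfected CIS reporter constructs, 24 h exposure.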

[12] = ATG_GATA_CIS: Attagene CIS-FACTORIAL HepG2 Assay for human GATA Binding Protein (AID 2282944); details: HepG2 GATA cis-element reporter, Attagene multiplex mRNA; actives raise or lower the signal
Procedure, shortened: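 DMSO serves as negative control and baseline for bidirectional fitting of reporter mRNA changes. HepG2 cells bearing transiently transfected cis-promoter reporters were exposed 24 h; transcripts detected via RT-PCR and capillary electrophoresis.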

[13] = ATG_GLI_CIS: Attagene CIS-FACTORIAL HepG2 Assay for human Zinc Finger Protein GLI1 (AID 2282945); details: HepG2, Attagene cis-factorial reporter mRNA, GLI element; actives raise or lower the signal
Procedure, shortened: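 HepG2 cells transiently transfected with cis-promoter multiplexed reporter units report endogenous transcription factor activity. After 24 h chemical exposure, reporter mRNA was quantified by RT-PCR, 6-FAM labelling, HpaI digestion and capillary electrophoresis, with bidirectional fitting against DMSO.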

[14] = ATG_ISRE_CIS: Attagene CIS-FACTORIAL HepG2 Assay for human Interferon Regulatory Factor 1 (IRF1) binding to an Interferon-Stimulated Response Element (ISRE) (AID 2282948); details: HepG2 ISRE cis-reporter (Attagene), mRNA transcription readout; actives raise or lower the signal
Procedure, shortened: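 Endogenous transcription factor activity read as reporter transcript abundance via RT-PCR and capillary electrophoresis. HepG2 cells transiently transfected, 24 h chemical exposure. Gain or loss fitted against DMSO baseline.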

[15] = ATG_M_32_CIS: Attagene CIS-FACTORIAL HepG2 Assay for M32 Transcription Factor (Internal Marker) (AID 2282949); details: HepG2 Attagene cis-factorial M32 reporter, mRNA; actives raise or lower the signal;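 further: background control marker of the multiplexed CIS panel rather than a real target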
Procedure, shortened: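 Transient MRTU transfection of HepG2; 24 h compound treatment; TriZol RNA, oligo(dT) RT, reporter PCR, 6-FAM primer extension, HpaI cut, CE. Gain/loss of signal vs DMSO.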

[16] = ATG_M_06_CIS: Attagene CIS-FACTORIAL HepG2 Assay for M06 Transcription Factor (Internal Marker) (AID 2282950); details: HepG2 Attagene CIS-FACTORIAL M06 internal marker reporter; actives raise or lower the signal
Procedure, shortened: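 Fluorescence-labelled RT-PCR products from cis-promoter reporter units, cut with HpaI and resolved by capillary electrophoresis, give the signal. Cells are human HepG2, dosed for 24 h. Serves as background control, fitted relative to DMSO.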

[17] = molecular target: Hepatocyte nuclear factor 6 (Homo sapiens) (UniProt Q9UBC0); assay: ATG_HNF6_CIS: Attagene CIS-FACTORIAL HepG2 Assay for human Hepatocyte Nuclear Factor 6 (HNF6) (AID 2282952); details: HepG2 Attagene cis-factorial HNF6 reporter transcription; actives raise or lower the signal
Sequence of Hepatocyte nuclear factor 6 (Homo sapiens) (Q9UBC0 whole entry, looked up): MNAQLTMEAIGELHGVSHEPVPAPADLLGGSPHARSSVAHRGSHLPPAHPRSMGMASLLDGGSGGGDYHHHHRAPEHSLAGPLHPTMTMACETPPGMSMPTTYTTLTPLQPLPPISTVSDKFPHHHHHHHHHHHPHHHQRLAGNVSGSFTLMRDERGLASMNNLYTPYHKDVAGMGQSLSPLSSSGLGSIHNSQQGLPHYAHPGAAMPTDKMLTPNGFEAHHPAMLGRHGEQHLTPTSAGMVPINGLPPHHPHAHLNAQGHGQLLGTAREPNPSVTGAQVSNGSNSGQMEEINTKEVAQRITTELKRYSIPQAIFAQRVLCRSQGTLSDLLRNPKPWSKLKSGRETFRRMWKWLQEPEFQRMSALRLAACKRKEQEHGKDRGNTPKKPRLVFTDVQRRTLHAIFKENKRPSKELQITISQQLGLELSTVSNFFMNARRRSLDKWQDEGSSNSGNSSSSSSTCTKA
Procedure, shortened: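 Activity values derive from bidirectional fitting against DMSO of reporter mRNA levels, measured by capillary electrophoresis of labelled RT-PCR products from HepG2 cells exposed 24 h.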

[18] = ATG_MRE_CIS: Attagene CIS-FACTORIAL HepG2 Assay for human Metal Responsive Element (MRE) (AID 2282954); details: HepG2 MRE cis-reporter transcription, Attagene multiplex; actives raise or lower the signal
Procedure, shortened: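 Readout: capillary electrophoresis of 6-FAM-labelled, HpaI-digested RT-PCR reporter products. System: HepG2 cells carrying transient multiplexed cis reporters, dosed 24 h. Analysis: bidirectional fit, DMSO baseline.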

[19] = ATG_PXRE_CIS: Attagene CIS-FACTORIAL HepG2 Assay for human Pregnane X Receptor Element (PXRE) (AID 2282957); details: HepG2 Attagene CIS-FACTORIAL PXRE reporter, mRNA; actives raise or lower the signal
Procedure, shortened: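 Fluorescent capillary electrophoresis of amplified reporter cDNA gave the signal, collected 24 h after dosing HepG2 cells that held transfected cis-element reporter constructs.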

[20] = ATG_Sox_CIS: Attagene CIS-FACTORIAL HepG2 Assay for human SRY-box transcription factor (SOX) (AID 2282960); details: HepG2 Attagene cis-factorial SOX reporter, mRNA; actives raise or lower the signal
Procedure, shortened: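 Reporter transcripts, measured by RT-PCR and capillary electrophoresis of labelled fragments, report endogenous SOX transcription factor activity. Transiently transfected human HepG2 cells receive chemical for 24 h; changes in either direction are fitted relative to DMSO.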

Measured: AC50

CCC(Br)(CC)C(=O)NC(N)=O
inactive: [1] | [2] | [3] | [4] | [5] | [6] | [7] | [8] | [9] | [10] | [11] | [12] | [13] | [14] | [15] | [16] | [17] | [18] | [20]
active: [19] 48.5 µM

Nc1ccc(-c2ccc(N)c(N)c2)cc1N
inactive: [1] | [2] | [3] | [4] | [5] | [6] | [7] | [8] | [9] | [10] | [11] | [12] | [13] | [14] | [15] | [16] | [17] | [18] | [19] | [20]

O=C(CCl)c1ccccc1
active: [3] 21.1 µM | [4] 59.3 µM | [5] 18.9 µM | [8] 16.2 µM | [14] 18.8 µM
inactive: [1] | [2] | [6] | [7] | [9] | [10] | [11] | [12] | [13] | [15] | [16] | [17] | [18] | [19] | [20]

CC(C)(O)C#N
active: [19] 27.4 µM
inactive: [1] | [2] | [3] | [4] | [5] | [6] | [7] | [8] | [9] | [10] | [11] | [12] | [13] | [14] | [15] | [16] | [17] | [18] | [20]

O=S(=O)(c1ccccc1)c1ccccc1
inactive: [1] | [2] | [3] | [4] | [5] | [6] | [7] | [8] | [9] | [10] | [11] | [12] | [13] | [14] | [15] | [16] | [17] | [18] | [20]
active: [19] 20.1 µM

Nc1ccccc1C(=O)OCCc1ccccc1
inactive: [1] | [2] | [3] | [4] | [5] | [6] | [7] | [8] | [9] | [10] | [11] | [12] | [13] | [14] | [15] | [16] | [17] | [20]
active: [18] 33.4 µM | [19] 12.3 µM

CC[N+](=O)[O-]
inactive: [1] | [2] | [3] | [4] | [5] | [6] | [7] | [8] | [9] | [10] | [11] | [12] | [13] | [14] | [15] | [16] | [17] | [18] | [19] | [20]

S=c1[nH]c2ccccc2[nH]1
inactive: [1] | [2] | [3] | [4] | [5] | [6] | [7] | [8] | [9] | [10] | [11] | [12] | [13] | [14] | [15] | [16] | [17] | [18] | [19] | [20]

CCOP(=O)(OCC)Oc1ccc([N+](=O)[O-])cc1
active: [19] 26.8 µM
inactive: [1] | [2] | [3] | [4] | [5] | [6] | [7] | [8] | [9] | [10] | [11] | [12] | [13] | [14] | [15] | [16] | [17] | [18] | [20]

[CH3][Sn]([Cl])([Cl])[Cl]
inactive: [1] | [2] | [3] | [4] | [5] | [6] | [7] | [8] | [9] | [10] | [11] | [12] | [13] | [14] | [15] | [16] | [17] | [18] | [19] | [20]

Nc1ccc([N+](=O)[O-])cc1N
inactive: [1] | [2] | [3] | [4] | [5] | [6] | [7] | [8] | [9] | [10] | [11] | [12] | [13] | [14] | [15] | [16] | [17] | [18] | [19] | [20]

O=C(NC(=O)c1c(F)cccc1F)Nc1ccc(Oc2ccc(C(F)(F)F)cc2Cl)cc1F
inactive: [1] | [3] | [4] | [5] | [6] | [7] | [8] | [9] | [10] | [11] | [12] | [13] | [15] | [16] | [17] | [18] | [20]
active: [2] 4.11 µM | [14] 26.3 µM | [19] 3.15 µM
